# Results from PubChem BioAssay AID2732 (Emory University Molecular Libraries Screening Center, 2010).
# About 8,200 (3.7%) of roughly 220,000 compounds were called active.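 Rule for the calls: active = compounds that reduced the stress-induced luciferase reporter signal by more than about 70% of percent inhibition (limit read from the data); inactive = the rest.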 This excerpt belongs to a sample that is enriched for actives.
# Assay: blockers of ER-stress CHOP reporter expression – cell-based, unfolded protein response, luciferase reporter, primary screen (AID 2732);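 note: 0% = tunicamycin plus vehicle and 100% = wells without tunicamycin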
# Conditions: CHO-K1 CHOP-promoter luciferase, tunicamycin-induced, 15-18 h; at 10 µM; stronger effect = higher value
row,SMILES,inhibition
1,COc1cccc(NS(=O)(=O)c2ccc3[nH]cc(C(=O)NCCCOC(C)C)c(=O)c3c2)c1,-0.02% (inactive)
2,Cc1cccc(NC(=O)Nc2nnc(-c3ccccc3)o2)c1,-9.17% (inactive)
3,CC(C)=CCC/C(C)=C/C(=O)O,-11.9% (inactive)
4,Cc1cc(C(=O)Nc2c(C)n(C)n(-c3ccccc3)c2=O)cs1,23.5% (inactive)
5,CCCc1cc(-c2nc(-c3ccc(C)cc3)cs2)ccn1,39.6% (inactive)
6,N=c1n(Cc2ccc(Cl)cc2)c2ccccc2n1CC(O)c1ccco1 (centres undefined),86.2% (active)
7,CCc1ccc2c(c1)C(c1ccc([N+](=O)[O-])cc1)=NNC(c1ccccc1)=N2,93.7% (active)
8,O=[N+]([O-])c1cc(Br)c(O)c(/C=N/Nc2nc3ccccc3s2)c1,17.5% (inactive)
9,O=C(Nc1ccc(CSc2ccccc2)cc1)c1ccc(CN2CCOCC2)cc1,79.5% (active)
10,Cc1cnc(NC(=O)Cn2cnc3c2c(=O)n(C)c(=O)n3C)s1,-10.1% (inactive)
11,FC(F)(F)c1cc(-c2cccs2)nc(NCc2ccco2)n1,52.2% (inactive)
12,Cc1cc2nnc(SCC(=O)N3CCN(c4ccccc4)CC3)n2c(N)n1,23.7% (inactive)
13,CCn1c(CN2C(=O)CSc3ccccc32)n[nH]c1=S,11.5% (inactive)
14,CCOc1ccccc1C(=O)NCCCn1ccnc1,-4.75% (inactive)
15,NC(=O)COc1ccc(C23CC4CC(CC(C4)C2)C3)cc1,103% (active)
16,CCNC(=O)CCc1nc(-c2ccc(C)cc2)no1,11.2% (inactive)
17,CN=C1C=C/C(=N/N=c2\ccn(O)cc2C)C=C1C,-15.3% (inactive)
18,Cn1c(SCC(=O)N2CCOCC2)nnc1-c1ccc2ncccc2c1,-14.7% (inactive)
19,O=C(Nc1ccccc1Cl)/C(Cl)=C(\Cl)S(=O)c1ccccc1 (centres undefined),108% (active)
20,CC(=O)Nc1ccc(/C=C/C(=O)c2ccccc2)cc1,-42% (inactive)
21,Cc1[nH]n(C)c(=O)c1N=Nc1ccc(S(C)(=O)=O)cc1,7.35% (inactive)
22,Cc1ccc(-c2cn3cc(C)ccc3n2)cc1,95.9% (active)
23,CC(NC(=O)c1cc(-c2ccccc2)on1)c1ccccc1 (centres undefined),58.1% (inactive)
24,COc1ccc(Cn2cccc(NC(=O)Nc3ccc(C#N)cc3)c2=O)cc1,62.7% (inactive)
25,Cc1cccc(C(=O)Nc2ccccc2N2CCN(c3ccc(F)cc3)CC2)c1,30.4% (inactive)

row,SMILES,inhibition
1,CCCCCOC(=O)NCCOC(=O)Nc1ccc(C(=O)OCC)cc1,83.8% (active)
2,Cc1ccc(/C=N/NC(=O)COc2ccccc2-c2ccccc2)cc1,90.4% (active)
3,CN(CC(=O)Nc1ccccc1[N+](=O)[O-])Cc1ccc(Br)cc1,5.7% (inactive)
4,COc1ccc(CCNC(=O)c2ccco2)cc1,14.1% (inactive)
5,Cc1nc2cccnc2nc1C,-3.08% (inactive)
6,CCOC(=O)C1=C(C)NC(C)=C(C(=O)OCC)C1c1ccccn1,-2.49% (inactive)
7,Cc1cc(N2CCN(C)CC2)nc2ccc(NC(=S)N3CCOCC3)cc12,2.29% (inactive)
8,O=C(COC(=O)c1ccc(F)cc1)Nc1nc2ccc([N+](=O)[O-])cc2s1,7.2% (inactive)
9,CCOC(=O)c1c(NC(=O)C2CCN(S(=O)(=O)c3ccc(Cl)cc3)CC2)sc2c1CCCC2,15.6% (inactive)
10,CC(C)(C)Oc1ncc(Br)c(OC(C)(C)C)n1,23.2% (inactive)
11,CCN1/C(=C\c2ccc3ccccc3[n+]2CC)Sc2cc(C)ccc21,87.5% (active)
12,Cc1ccc(OS(=O)(=O)c2ccc(-c3csc(C)n3)s2)c(C)c1,22.5% (inactive)
13,CCCNC(=O)c1c(N)n(-c2ccc(S(N)(=O)=O)cc2)c2nc3ccccc3nc12,-1.19% (inactive)
14,CC1CCc2sc(C(=O)N/N=C/C3CCCCC3)cc2C1 (centres undefined),71.4% (active)
15,C/C(=N\NC(=S)Nc1ccc(C)cc1)c1cc2ccccc2o1,-20.3% (inactive)
16,CCOC(=O)c1[nH]cnc1C(=O)Nc1ccccc1C,-6.79% (inactive)
17,Cc1nc(C(=O)NCc2ccccc2)sc1C1(C)CC(c2cccnc2)=NO1 (centres undefined),22.9% (inactive)
18,Cc1csc(NC(=S)Nc2cccc(Cl)c2)n1,-212% (inactive)
19,Cc1cc(C)cc(OCC(=O)O/N=C(\N)Cc2ccc([N+](=O)[O-])cc2)c1,13.5% (inactive)
20,Clc1ccc(C[n+]2cc(-c3ccc(Cl)cc3)n3c2CCC3)cc1,-2.43% (inactive)
21,Cc1cc(Nc2ccc(N3CCOCC3)cc2)c2cccc(C)c2n1,-27.9% (inactive)
22,O=C(Nc1ccc(-c2csc(Nc3cccc(C(F)(F)F)c3)n2)cc1)c1cccc(C(F)(F)F)c1,21.4% (inactive)
23,COc1ccc(NS(=O)(=O)c2ccc(N3CCOCC3)c(NC(=O)c3ccccc3Br)c2)cc1,-3.53% (inactive)
24,CCOC(=O)C1=C(c2ccccc2)NC(=S)NC1c1ccc(Cl)cc1 (centres undefined),18% (inactive)
25,Cc1cc(C)nc(Nc2cc([N+](=O)[O-])ccc2C)n1,0.9% (inactive)

row,SMILES,inhibition
1,O=C(CSCC(=O)Nc1cccc([N+](=O)[O-])c1)Nc1ccccc1,-4.34% (inactive)
2,O=c1[nH]c(CSc2ccccc2)nc2c1oc1ccccc12,-3.37% (inactive)
3,Brc1ccc(-c2csc(N/N=C/c3ccc4c(c3)OCO4)n2)cc1,26.8% (inactive)
4,Cc1cc(C(=O)Nc2c(C)nn(Cc3ccccc3)c2C)on1,11.6% (inactive)
5,COc1ccc([N+](=O)[O-])cc1N(CC(O)CN(CC(C)C)CC(C)C)S(=O)(=O)c1ccc(C)cc1 (centres undefined),9.51% (inactive)
6,N#CC(C(=O)c1ccc(S(=O)(=O)N2CCCCCC2)cc1)c1nc2ccccc2[nH]1 (centres undefined),101% (active)
7,N=c1c2c(-c3ccccc3)c(-c3ccccc3)oc2ncn1Cc1ccco1,92.2% (active)
8,COCCN1C(=O)N[C@@H](c2ccccc2)C(C(=O)OC)=C1C,-1.22% (inactive)
9,O=S(=O)(c1ccc(Cl)cc1)N1CCCN(c2ccc(C(F)(F)F)cn2)CC1,21.2% (inactive)
10,CCOC(=O)c1c(C)[nH]c(=S)c(C#N)c1-c1ccccc1,-25.2% (inactive)
11,Nc1nc(Nc2ccccc2)nc(NCCO)c1[N+](=O)[O-],-4.79% (inactive)
12,COc1cc(/C=C2/C(=O)ON=C2C)ccc1OCc1ccccc1F,-26.4% (inactive)
13,O=[N+]([O-])c1cccc(-c2nnc3c4ccccc4c4ccccc4n23)c1,96.5% (active)
14,CC1CCCN(Cc2nc3c(c(=O)n(C)c(=O)n3C)n2CC(=O)c2ccccc2)C1 (centres undefined),3.62% (inactive)
15,CCOc1c(Nc2cccc(Cl)c2)c(=O)c1=O,18.3% (inactive)
16,CC(C)(C)N1CC(c2nc3ccccc3n2Cc2ccc(F)cc2)CC1=O (centres undefined),-17.7% (inactive)
17,O=C(CCN1C(=O)/C(=C/c2cccs2)SC1=S)NNC(=O)c1cccc(O)c1,46.3% (inactive)
18,C/C=C(/C)C(=O)OC1Cc2c(ccc3ccc(=O)oc23)OC1(C)C (centres undefined),74.3% (active)
19,COc1ccc(COCC(O)CN2CCC(C(N)=O)CC2)cc1 (centres undefined),-5.79% (inactive)
20,Cc1cc(C)c(C#N)c(SCC(=O)Nc2ccccc2)n1,41.3% (inactive)
21,COc1ccc2[nH]c(=S)cc(C)c2c1,-0.1% (inactive)
22,CC1=C(C)CC2C(=O)N(c3cccc4ccccc34)C(=O)C2C1 (centres undefined),19.9% (inactive)
23,Cc1cc(C(=O)CSc2nc(N)cc(=O)[nH]2)c(C)n1Cc1ccco1,3.96% (inactive)
24,O=C(c1ccc(F)cc1)C1CCN(Cc2cn[nH]c2-c2ccccc2)CC1,15.6% (inactive)
25,CCC1C(C#N)=C(SC)NC2=C1C(=O)CC(C)(C)C2 (centres undefined),73.6% (active)

row,SMILES,inhibition
1,COc1ccc(S(=O)(=O)Nc2ccc(O)c(Sc3nc4ccccc4s3)c2)cc1,13.3% (inactive)
2,COc1ccccc1NC(=O)CCCc1c[nH]c2ccccc12,0.61% (inactive)
3,COc1cccc(-c2nc3cc(C)ccc3o2)c1,61.7% (inactive)
4,COc1ccc(/C=C/C(=O)Nc2ccc3c(c2)OCCO3)cc1OC,-1% (inactive)
5,O=C(CSc1nnnn1-c1ccc(O)cc1)c1ccc(F)cc1,17% (inactive)
6,CCOC(=O)c1ccc(NC(=O)c2nc[nH]c2C(=O)NCc2ccccc2)cc1,94.5% (active)
7,CN1CCN(c2ccc(CNS(=O)(=O)c3cccc(F)c3)cc2)CC1,9.01% (inactive)
8,O=c1c2ccccc2cnn1Cc1n[nH]c(=S)n1-c1ccccc1F,5.73% (inactive)
9,Cc1ccc(N=C2NC(=O)/C(=C/C=C/c3ccco3)S2)cc1C,84.4% (active)
10,Cc1ccc(/C=C/C(=O)O)cc1S(=O)(=O)N1CCC(Cc2ccccc2)CC1,-11.4% (inactive)
11,N#Cc1ccc(C(=O)Nc2cccc3cccnc23)c(F)c1,-2.37% (inactive)
12,Cc1ccc2cc(/C=N/Nc3ccc(C(=O)O)cc3)c(Cl)nc2c1,-19% (inactive)
13,Fc1c(F)c(C(F)(F)F)c(F)c(F)c1N1CCN(c2ccc3nnc(C(F)(F)F)n3n2)CC1,72.7% (active)
14,COc1ccc(CNC(=O)CCCn2nc(C)c([N+](=O)[O-])c2C)cc1,11.7% (inactive)
15,O=C(NCCCc1ccccc1)C1CCC(CNc2c(N3CCCCC3)c(=O)c2=O)CC1 (centres undefined),0.92% (inactive)
16,CS/C(=C\C(=O)c1ccco1)Nc1ccccc1Cl,1.24% (inactive)
17,COc1ccc(OC)c(Nc2nc3ccccc3n3cnnc23)c1,24.5% (inactive)
18,O=S(=O)(NCCSc1ccccn1)c1ccc(Cl)cc1,15.3% (inactive)
19,CCOC(=O)c1cc2cc(-c3c(C(=O)OCC)oc4cc(O)cc(O)c4c3=O)ccc2o1,105% (active)
20,CCc1ccc(S(=O)(=O)NCC(O)COc2ccc(OC)cc2)cc1 (centres undefined),16.3% (inactive)
21,COc1ccc2[nH]cc(/C=C(/C#N)S(=O)(=O)c3ccccc3)c2c1,70.3% (active)
22,Cc1cc(C(=O)Cn2cnc3cc([N+](=O)[O-])ccc3c2=O)c(C)n1CC1CCCO1 (centres undefined),-28% (inactive)
23,O=C(NN1C(=O)C2CCCCC2C1=O)c1ccco1 (centres undefined),6.45% (inactive)
24,CCCCCCCCCCCCN1C(=O)CSC1c1cccnc1 (centres undefined),28.5% (inactive)
